In the supplement of paper PMC6555819:

Assays:
Experiment in all cases: PBM binding z-score (relative to random genomic background probes); higher = stronger binding; sequences stand for … in GC…GCGATTGACAGCGTAGAATGAAGG
[1] = system: RARb homodimer (NR concentration 270 nM)
Summary of the method: (§1)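 Binding buffer was PBS pH 7.4 with 2% milk, 0.02% Triton X-100, 1 mM DTT, 0.2 mg/mL BSA and 0.4 mg/ml salmon testes DNA. In it, ligand-free nuclear receptor dimers were incubated 1 h on custom Agilent 4×180K protein-binding microarrays carrying double-stranded probes. Antibodies against each partner (one per run) detected binding, and z-scores were calculated against random background probes after regression normalization of scanned fluorescence.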

[2] = system: RARg:RXRa (NR concentration 270 nM, RXRa partner concentration 90 nM)
Summary of the method: as §1

[3] = system: RARg homodimer (NR concentration 270 nM)
Summary of the method: as §1

[4] = system: RXRa DBDmut IVT, anti-RXR (DBD mutation: RXRa K156A/R161A, NR concentration 90 nM)
Summary of the method: as §1

[5] = system: RXRa homodimer (NR concentration 180 nM)
Summary of the method: as §1

[6] = system: THRa:RXRa (NR concentration 90 nM, RXRa partner concentration 90 nM)
Summary of the method: as §1

[7] = system: THRa homodimer (NR concentration 90 nM)
Summary of the method: as §1

[8] = system: VDR homodimer (NR concentration 270 nM)
Summary of the method: as §1

Row | Sequence | PBM binding z-score [1] | PBM binding z-score [2] | PBM binding z-score [3] | PBM binding z-score [4] | PBM binding z-score [5] | PBM binding z-score [6] | PBM binding z-score [7] | PBM binding z-score [8]
1 | GGAACGAGGGCAAAGTTGATAGCCTCTGTCGACG | 1.42 | 2.14 | 1.91 | 2.49 | 1.84 | 1.35 | -0.295 | 1.54
2 | TCTGCTAGGTCAGTTCGTCAGCTAACGAGCTGCC | 1.84 | 2.16 | 3 | 0.634 | 0.516 | 1.2 | -0.388 | 0.389
3 | CCTCGGAGGACAGAAGGTCTGAGCTGTCCGCTTT | -0.106 | -0.159 | 0.14 | -0.0896 | -0.825 | -0.0206 | -0.537 | -0.369
4 | TGTCAAAGTTCAAAGGTAACGTTAGTATCCACAC | 4.11 | 6.39 | 6.13 | 4.32 | 7.81 | 3.18 | -0.0671 | 3.97
5 | GCTCGGAGGACAAGGTCAGAACTTTGTCCGTAGA | 2.83 | 3.15 | 3.26 | 0.38 | 2.6 | 2.67 | 0.989 | 0.595
6 | CTACCAAGGTGAACAAAGTCGTTGATTACTATTC | 0.608 | 0.623 | 0.808 | 0.695 | 0.378 | 1.69 | 0.927 | 0.24
7 | ATCGAAAGGTCGAGGTGAGTATGGAGAAAGGGAA | 2.76 | 4.21 | 4.51 | 0.698 | 4.17 | 2.84 | 0.743 | 0.435
8 | CCGACTGGGGCAAGGTTACCAAAACGCACAGCCA | 1.38 | 1.04 | 1.18 | -0.429 | 1.23 | 1.29 | 0.178 | -0.217
9 | GTACCAAGGTGAATAGGTAGTTGATGAGTAGGCG | 0.555 | 0.67 | 0.626 | -0.423 | 0.629 | 1.14 | 0.657 | 0.0253
10 | TCTCGGAGGACACGACGGTCAGAGCTTTCCAGAG | 1.53 | 0.617 | 1.65 | 0.193 | 0.0986 | 1.33 | 0.161 | -0.222
11 | AGAACGTGGGCACGCTGAGTTGATAGCAGAGTAG | -0.561 | -0.224 | -0.0604 | -0.279 | -0.0635 | -0.485 | -0.747 | -0.131
12 | CCGACTGGGGCAGAAATGTTACCATACCATCCGG | -0.118 | 0.0842 | 0.109 | -0.424 | 0.066 | -0.666 | -0.0908 | -0.0383
13 | AGAACGAGGGCAATGAGTTGATAGAACGGGTGGC | 0.861 | 1.14 | 1.61 | 2.13 | 0.744 | 0.969 | -0.182 | 2.82
14 | ATCGAAAAGTCGACGAGGTGAGTATACACCGTTT | 0.0886 | 0.532 | 0.571 | -0.248 | 0.751 | 1.74 | 0.716 | -0.201
15 | CCGACTGGGGCTAGGTTACCATAACGCACAGCCA | 0.542 | 0.00576 | 0.24 | -0.639 | 0.166 | 0.173 | -0.0667 | -0.608
16 | AGAATGAGGTTATTAAGATCAGCGAATTGCGGTC | 0.651 | 1.02 | 0.64 | 1.95 | 1.43 | 2.07 | 0.43 | 0.913
17 | ACTCGGAGTACAAAGGTCAGAGCTACGCCAGTGA | 4.27 | 5.22 | 4.7 | 2.11 | 5.37 | 2.64 | -0.258 | 1.63
18 | ACCGAAAGGTCGTGAGGTGAGTATACAGAAAGGC | 2.84 | 4.64 | 4.01 | 1.74 | 5.25 | 3.48 | 1.28 | 0.625
19 | TCATATAGGGAAAGGTGAAAGTCGAACGATATGA | 1.48 | 1.49 | 1.17 | 0.835 | 2.02 | 1.01 | -0.407 | -0.12
20 | GCTAGTTGGTCAGAAAAAGGTCACACACCGGTCG | 5.21 | 5.28 | 4.72 | 0.268 | 4.82 | 3.52 | 1.44 | 1.71
21 | CCTGCTAGCTCATGGTCAGCTAATCTACAGTATG | -0.424 | -0.342 | -0.0465 | -0.0856 | -0.437 | -0.44 | -0.771 | -0.81
22 | TATACAGTGTCAAAGGCCAGAGTACGAATGTCGA | 1.59 | 1.53 | 1.65 | -0.125 | 1.49 | 0.336 | -0.189 | 0.636
23 | ACTCGCAGGCCAAGGGTCACTCAAGATTAGTCCG | 3.81 | 4.36 | 3.98 | 1.03 | 3.97 | 2.95 | 0.204 | 0.901
24 | CCAGACAGTTGAAAGGTAACTCAGTCTGGTACGC | 0.351 | 0.456 | 0.357 | 0.511 | 0.993 | 0.38 | -0.129 | -0.355
25 | AATACAGGGTCATCGTAGGCGAGAGTACGCACAG | 3.47 | 5.58 | 4.77 | 3.52 | 6.54 | 4.45 | 1.32 | 3.54
26 | GCGACTGGGGCATCAGCAGGTTATCATAACTTAA | 0.979 | 0.933 | 0.586 | -0.0902 | 0.555 | 1.05 | -0.305 | -0.259

Row | Sequence | PBM binding z-score [1] | PBM binding z-score [2] | PBM binding z-score [3] | PBM binding z-score [4] | PBM binding z-score [5] | PBM binding z-score [6] | PBM binding z-score [7] | PBM binding z-score [8]
27 | ACAGACATGTGATGAAGGTAACTCAGGCTATCAT | -0.417 | 0.0722 | 0.176 | 0.00385 | 0.168 | 0.492 | -0.106 | -0.35
28 | CAAACTAGGTCAAGAGGTCATAGTCCGCTTCCCG | 5.49 | 7.6 | 7.08 | 2.78 | 7.48 | 4.35 | 2.59 | 3.82
29 | CCTAGCAGGGCAATCTGGGTCACTCAAGGCTTGA | 2.36 | 1.56 | 1.89 | 0.252 | 0.981 | 4.24 | -0.0319 | -0.354
30 | CAAACTAGGTCACGAAAGGTTAAAGTCGAATGAC | 4.85 | 6.19 | 6.18 | 1.95 | 5.5 | 4.67 | 1.78 | 1.8
31 | TCCGCTAGGTCAGTTGGTCAGCTAACGAGCTGCC | 2.85 | 2.77 | 3.75 | 0.733 | 1.01 | 1.27 | 0.178 | -0.514
32 | GCATATATGTAATACAAGGTGAAAGTCCGATTGT | 0.691 | 0.257 | 0.615 | 0.612 | 0.52 | 2.79 | 1.14 | -0.0295
33 | CCTGCTAGGTCATGGCCAGCTAATCTACAGTATG | 3.06 | 3.9 | 4.02 | 1.3 | 2.92 | 3.02 | 0.915 | 0.188
34 | TCATATAGGTAAAGGTGACAGTCGAACGATATGA | 1.42 | 1.61 | 1.5 | 0.827 | 2.06 | 1.38 | -0.0654 | -0.0372
35 | GCTAGTTGGTCAGTAACAGGTCACACACCGGTCG | 3.38 | 2.86 | 2.06 | 0.0356 | 2.11 | 2.13 | 1.06 | 0.753
36 | AGAACGAGGGCAATGCGTTGATAGCACGGGTGGC | 0.934 | 1.05 | 1.65 | 1.2 | 0.834 | 0.775 | -0.0819 | 1.17
37 | GATACAGGGTCAGCTAGAGGCCATAGTATGGAAA | 3.52 | 6.77 | 4.83 | 1.57 | 3.96 | 3.29 | 0.486 | 1.33
38 | CAAACTAGGTCACGAAAGGTCAAAGTCGAATGAC | 5.65 | 7.91 | 8.57 | 2.39 | 7.98 | 5.23 | 2.6 | 3.77
39 | GCGACTGAGGCATCAGCAGGTTACCATAACTTAA | -0.000366 | -0.216 | -0.35 | -0.168 | -0.0735 | 0.371 | -0.148 | -0.64
40 | ATACCAAGGTGATCGTGAGGTCGTTGGTACTAAC | 1.55 | 2.1 | 0.722 | 0.424 | 1.5 | 3.39 | 2.22 | 2.96
41 | ACTATTAGTTGACTTAGGGTAACCGATACGACGC | 0.611 | 0.744 | 0.754 | 0.853 | 0.525 | 2.77 | 1.43 | 0.184
42 | CCTTACGGGACACGAGGTTATAGCACGACGAGCG | 1.03 | 1.49 | 1.14 | -0.0752 | 1.19 | 1.77 | 0.83 | 0.544
43 | CCTACTTGGCCAAAAAGGTCATTGATGCCGATAA | 4.05 | 4.68 | 4.19 | 1.55 | 5.15 | 3.18 | 1.06 | 3.04
44 | CCTGCTAGGTCAATGGTCTGCTAAAGCAGCTCGC | 2.64 | 3.31 | 3.96 | 1.75 | 1.63 | 2.31 | 0.724 | -0.14
45 | CGAACGAGGGCATGACTTGATAGCAAATGCCGAT | 0.668 | 1.26 | 1.54 | 2.16 | 0.981 | 1.2 | -0.168 | 0.849
46 | ATAAGTAGGTTACATCCGGGTCATTCAGGCTATG | 2.83 | 3.41 | 2.17 | 1.37 | 3.12 | 3.72 | 2.7 | 3.19
47 | ACTATTAGTTGACTCAGGGCAACCGATACGACGC | 0.937 | 0.721 | 0.905 | 0.661 | 0.488 | 1.5 | 0.878 | 0.644
48 | AGCTCTAGGTAAAGATAGTTCAGTGAATGCAAAT | 1.34 | 0.3 | 0.62 | -0.0733 | 0.094 | 0.782 | 0.107 | 0.592
49 | ATCGAAAGGTCGAGGGGAGTATAGAGAAAGGGAA | 2.84 | 4.18 | 4.21 | 1.4 | 3.94 | 2.05 | 0.272 | 0.958
50 | CGTTACGGGTCACGAGGTTATAGCACGACGAGCG | 3.99 | 6.32 | 5.62 | 2.01 | 7.51 | 3.95 | 1.09 | 1.96
51 | CTACCAAGGTGACCAAGGTCGTTGATTACTATTC | 1.86 | 1.47 | 1.08 | 1.1 | 1.66 | 2.92 | 1.76 | 2.06
52 | CAAGACAGGTGAAAGGTAACTCAGTCTGGTACGC | 0.906 | 1.58 | 0.784 | -0.244 | 2.35 | 1.2 | 0.0377 | -0.217
